# Bioassay records from PubChem BioAssay.
# Most compounds without a hit are left out; they make up all but 3.3% or so of the library.
# PRMT1 FP inh = PRMT1 methyltransferase inhibitors, primary screen, biochemical, fluorescence polarization | Protein arginine N-methyltransferase 1 (Homo sapiens), Q99873 | recombinant PRMT1, activity-based probe fluorescence polarization | inhibition, % at 2.79 µM | hit rate 1.3% among 370,000 | AID 652257, 2013;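 active = inhibition above about 21% made by adding two undisclosed values, limit read from the data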
# Target sequence (Q99873 whole entry, looked up): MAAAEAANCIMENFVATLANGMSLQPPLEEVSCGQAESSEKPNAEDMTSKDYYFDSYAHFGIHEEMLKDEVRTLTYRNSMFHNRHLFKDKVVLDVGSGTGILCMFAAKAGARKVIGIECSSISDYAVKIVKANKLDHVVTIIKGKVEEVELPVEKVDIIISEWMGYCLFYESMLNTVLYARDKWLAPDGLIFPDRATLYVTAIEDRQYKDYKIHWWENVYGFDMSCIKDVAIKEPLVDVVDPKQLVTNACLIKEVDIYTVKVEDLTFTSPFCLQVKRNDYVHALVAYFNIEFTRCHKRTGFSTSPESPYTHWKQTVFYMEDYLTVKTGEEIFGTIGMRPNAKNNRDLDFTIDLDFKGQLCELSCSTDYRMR
# NOD2-RIPK2 inh = NOD2-RIPK2 binding disruptors in cells, primary screen, fluorescence, CHO cells, BLA complementation; Receptor-interacting serine/threonine-protein kinase 2 (Homo sapiens), O43353; CCF4 ratio; inhibition, % at 4.98 µM; hit rate 0.38% among 360,000; AID 624267, 2012; in the data active = inhibition above about 21%
# TLR4-MyD88 BLA = inhibitors of TLR4-MyD88 association in cells, primary screen, cell-based, HeLa CL3-4, BLA complementation, FRET ratio; HeLa CL3-4 TLR4/MyD88 BLA complementation; inhibition, % at 8.4 µM; Toll-like receptor 4 (Homo sapiens) + Myeloid differentiation primary response protein …; hit rate 0.18% among 200,000; in the data active = inhibition above about 25%
# rCAG RNA binder = binders of r(CAG) RNA repeats, primary screen, biochemical, fluorescence. r(CAG) RNA repeat, TO-PRO-1 dye displacement fluorescence. inhibition, % at 3 µM. hit rate 1.3% among 370,000. AID 651821, 2012;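 active = inhibition above the plate cutoff, the mean of all test compounds on that plate plus 3 SD, cut at about 35% in these data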;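 note: higher means more dye released from RNA so lower well fluorescence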
# ABHD5-PLIN5 inh = ABHD5-PLIN5 interaction inhibitors, primary screen, cell lysate, split luciferase complementation, luminescence; Perilipin-5 (Homo sapiens) + 1-acylglycerol-3-phosphate O-acyltransferase ABHD5 (Homo …; inhibition, % at 4 µM; Split G. princeps luciferase complementation, 4 h; hit rate 0.78% among 360,000;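 active = inhibition above the mean inhibition across every tested compound plus 3 SD, cut at about 22% in these data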
# TLR9-MyD88 inh = inhibitors of TLR9-MyD88 association in cells, primary screen, cell-based, CHO, BLA complementation, fluorescence | inhibition, % at 4.98 µM | CCF4 FRET ratio | hit rate 0.21% among 340,000 | AID 504734, 2011;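 active = inhibition above the mean over all tested compounds plus 3 SD, cut at about 21% in these data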
# rCAG binder conf = small molecules binding CAG repeat RNA – biochemical, fluorescence, confirmation; shares compounds with rCAG RNA binder; r(CAG) RNA repeat, TO-PRO-1 dye displacement fluorescence; inhibition, % at 3 µM; hit rate 70% among 4,300; AID 652065, 2013;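 active = inhibition above a per-plate cutoff, the mean inhibition of sample wells plus 3 SD, cut at about 35% in these data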;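 note: loss of TO-PRO-1 fluorescence as compound displaces dye from 1x1 AA loop RNA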
# dCAG dye counter = displacement of TO-PRO-1 from CAG DNA duplex, counter-screen for rCAG RNA repeat binder project, biochemical, fluorescence, TO-PRO-1 dye, d(CAG) DNA oligo. shares compounds with rCAG RNA binder. d(CAG) DNA oligo TO-PRO-1 dye displacement. inhibition, % at 3 µM. hit rate 94% among 4,300. AID 652068, 2013;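 active = inhibition above its plate's cutoff, the mean test-well inhibition plus 3 SD, cut at about 4.8% in these data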;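 note: hits displace the dye from DNA and so lower well fluorescence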
# dCAG dye DR = inhibitors of DNA CAG/GTC TO-PRO-1 complex, dose response, counter-screen for rCAG RNA repeat binder project, biochemical, fluorescence, TO-PRO-1 dye; AID 686960, 2013; DNA CAG/GTC duplex TO-PRO-1 dye displacement fluorescence; hit rate 20% among 250; IC50, µM; shares compounds with rCAG RNA binder; in the data active = IC50 below about 10 µM
# A number is an active result; . = inactive; / = no result shown.
SMILES,PRMT1 FP inh,NOD2-RIPK2 inh,TLR4-MyD88 BLA,rCAG RNA binder,ABHD5-PLIN5 inh,TLR9-MyD88 inh,rCAG binder conf,dCAG dye counter,others
CC(C)(C)c1ccc(S(=O)(=O)NC(=O)C2(C)CCN2C(=O)CC2CCCC2)cc1 (centres undefined),.,.,/,37,.,/,.,.,
COc1ccccc1NC(=O)CCc1nnc2ccc(N3CCN(C)CC3)nn12,.,.,/,.,.,.,/,/,
Cc1ccccc1C(=O)Nc1ccc2c(C#N)c3nc4ccccc4nc3n2c1,.,.,.,36,.,.,.,14,
O=C(Nc1nnc(SCc2ccccc2)s1)c1cccc([N+](=O)[O-])c1,.,.,.,36,.,.,.,6.0,
COC(=O)/C=C/c1ccc2c(c1)OCO2,.,.,.,.,.,.,/,/,
O=C(NS(=O)(=O)c1ccc2ccc(S(=O)(=O)NCCSc3ccccc3)cc2c1)c1cccc2ccccc12,.,.,/,88,.,/,88,65,
CCCC(=O)OCCNc1cc(SCc2ccco2)c2nonc2c1[N+](=O)[O-],.,.,.,.,.,.,/,/,
CCNC(=O)N(C)[C@H]1C[C@H]2c3[nH]c4c(-c5cccc(C)c5)cccc4c3CCN2C[C@H]1[C@H](C)O,.,/,/,.,/,/,/,/,
CCOC(=O)[C@@]12CN(C(=O)OC(C)(C)C)CC=C1N(Cc1ccc(OC)cc1)C(=O)[C@H]2CC(=O)NCc1cccc(C(F)(F)F)c1,.,/,/,.,/,/,/,/,
CC1(C)Cc2c(ccc3ccccc23)/C(=C/C(=O)N2CCCCC2)N1,.,.,.,.,.,.,/,/,
CC(C=NN=C1C(=O)Nc2ccccc21)=Cc1ccccc1,.,/,/,.,/,/,/,/,
O=CN(Cc1nc2ccccc2[nH]1)c1ccc(C(=O)O)cc1,.,.,/,.,.,.,/,/,
COc1ccc(C(C(=O)NC(C)(C)C)N(C(=O)CCC(=O)Nc2cc(C)on2)c2ccc(C)c(C)c2)cc1 (centres undefined),.,.,/,.,.,.,/,/,
COc1ccccc1C(=O)NCCNc1ccc([N+](=O)[O-])cc1Cl,.,.,/,.,.,.,/,/,
O=C(O)c1ccccc1-n1ncc2c1/C(=C/c1ccc(Cl)cc1)CC2,.,/,/,38,/,/,.,11,
C=CCN(c1ccccc1)S(=O)(=O)c1cccc(C(=O)Nc2ccc(N3CCOCC3)cc2)c1,.,.,/,.,.,.,/,/,
COc1ccc(-c2csc(NC(=O)c3ccccc3Br)c2C(=O)O)cc1,.,.,/,55,.,.,36,10,
Cc1sc(NC(=O)C2CC=CCC2C(=O)O)c(C(=O)OC(C)C)c1C (centres undefined),.,.,.,41,.,.,.,5.8,
COc1cc(/C=C2\SC(=S)N(NS(=O)(=O)c3ccc(C)cc3)C2=O)ccc1O,.,.,/,45.5,.,.,.,9.9,
C/C(=N\NC(=O)c1cc(O)ccc1O)c1cccc(NC(=O)c2cccc(Cl)c2)c1,31,.,/,45,.,.,.,8.4,
CCC(C)Sc1ccc(-c2nc3ccc(C)cn3c2NCc2ccccc2)cc1OC (centres undefined),/,.,/,/,.,.,/,/,
COc1cc(Br)cc(/C=C/c2ccc3cccc(O)c3n2)c1O,.,.,/,36,.,.,.,13,
Cc1ccc([C@H]2C(C(=O)O)=CC[C@@H](c3ccc(C(C)C)cc3)N2S(=O)(=O)c2ccc(C)cc2)cc1,.,.,/,88,.,.,81,48,
O=[N+]([O-])c1ccccc1S(=O)(=O)Nc1cccc(-c2ccc(N3CCCC3)nn2)c1,.,.,/,36.4,.,.,.,9.6,
O=C(Nc1nccs1)c1cccc(N2C(=O)C3C4C=CC(C4)C3C2=O)c1 (centres undefined),.,.,.,.,.,.,/,/,
SMILES,PRMT1 FP inh,NOD2-RIPK2 inh,TLR4-MyD88 BLA,rCAG RNA binder,ABHD5-PLIN5 inh,TLR9-MyD88 inh,rCAG binder conf,dCAG dye counter,others
O=C(O)CCN1C(=O)/C(=C\c2cccc(OCC(=O)Nc3ccc(Cl)cc3)c2)SC1=S,.,.,/,71,.,.,82,43,
Cc1ccc(-c2csc(NC(=O)c3ccccc3F)c2C(=O)O)cc1,.,.,/,42,.,.,.,4.6,
O=C(CN1CCN(c2cccc(C(F)(F)F)c2)CC1)N(C1CCCC1)C1CCS(=O)(=O)C1 (centres undefined),.,.,/,.,.,.,/,/,
CC(=O)c1ccc(NC(=O)CSc2nnc(-c3ccco3)c(-c3ccco3)n2)cc1,73.3,.,.,45.4,22.9,.,36.9,15.5,
O=C(/C=C/c1ccc(O)cc1)c1ccccc1,.,.,/,.,.,.,/,/,
CC(C)NC(=O)c1sc(=S)n2c1[nH]c(=O)c1ccc(C(=O)NCCc3ccc(Cl)cc3)cc12,.,.,/,.,.,.,/,/,
Cc1ccc([C@@H]2CC(=O)[C@@H]3CN(S(=O)(=O)c4ccccc4C)[C@H](c4ccc(Cl)cc4)C[C@@H]3N2S(=O)(=O)c2ccc(C)cc2)cc1,.,.,/,.,.,.,/,/,
Cc1ccc(NC(=O)CSc2nc(O)cc(=O)n2-c2ccc(C)cc2)cc1,.,.,/,42,.,.,.,6.3,
O=C(O)C1=CCC(c2ccc(Cl)c(Cl)c2)N(S(=O)(=O)c2ccc(F)cc2)C1c1cccc(F)c1 (centres undefined),.,.,/,71.6,.,/,67.6,26.2,
O=C(CSc1n[nH]c(-c2ccc(S(=O)(=O)N3CCCCC3)cc2)n1)Nc1nccs1,.,.,.,39.3,.,.,36.3,9.0,
CCc1nnc(NS(=O)(=O)c2ccc(NC(=O)c3ccccc3OC)cc2)s1,.,.,/,48.8,.,.,.,6.0,
CCn1cc(C(=O)OCC(=O)NCc2ccc3c(c2)OCO3)c(=O)c2ccc(C)nc21,.,.,.,.,.,.,/,/,
NS(=O)(=O)c1ccc(NC(=O)c2ccc(CNS(=O)(=O)c3cc(C(F)(F)F)ccc3Cl)cc2)cc1,.,.,.,.,.,.,/,/,
